AMA1-RON2 inh: qHTS for Inhibitors of AMA1-RON; Towards Development of Antimalarial Drug Lead: Primary Screen | 360,000 tested, 0.2% active | AID 720542, 2013 | AlphaScreen AMA1-biotinylated RON2 peptide binding | Plasmodium falciparum AMA1 (3D7) - RON2 peptide interaction | Potency, µM (doses to about 58.2 µM), without a hit: at the top dose activity change, negative = inhibition, hits mostly inhibitors;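 further: 0% = vehicle wells and -100% = peptide control; nearly all actives have a fitted effect of over 45% in size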
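AMA1 (3D7) with his tag at 25 nM final met compounds first, then biotinylated RON2 peptide at 25 nM; detection used donor plus acceptor beads, 10 µg/mL apiece, read by AlphaScreen after 30 min at room temperature.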
Pf growth 96h: Primary qHTS for delayed death inhibitors of the malarial parasite plastid, 96 hour incubation; 320,000 tested, 6.9% active; P. falciparum luciferase reporter growth, 96 h; Potency, µM (series often up to 28.7 µM), for the others: at the top dose activity change, negative = inhibition, most hits filed as inhibitors
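Two-generation exposure (96 h) targets delayed-death phenotype. Reporter parasites carrying integrated firefly luciferase, in red cells at 2% hematocrit and 0.05% parasitemia final, kept at 37 C, 5% CO2; luminescence loss indicates inhibition.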
HCV inhibitor: qHTS Assay for Inhibitors of Hepatitis C Virus (HCV); 340,000 tested, 3.4% active; Huh7.5.1 HCVcc-Cre infection, luciferase reporter, 44 h; Potency, µM (series often up to 41.8 µM), without a hit: at the top dose activity change, negative = inhibition, usual class: inhibitors
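Luciferase read-out (15 sec integration) after a 15 min room-temperature substrate step quantifies HCVcc-Cre infection. Cells, 1,000 per well, had compound added 4 h post-plating, then virus at ~0.5 moi, and were cultured 44 h.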
Pf growth 48h: Primary qHTS for delayed death inhibitors of the malarial parasite plastid, 48 hour incubation | P. falciparum luciferase growth in erythrocytes, 48 h | Potency, µM (titrated, usually from 28.7 µM), without a hit: top-dose activity change, negative = inhibition, actives largely listed as inhibitors | 310,000 tested, 5.9% active
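In quantitative HTS format, infected erythrocytes bearing luciferase-reporter parasites were treated for a single generation at 37 C. Luminescence after adding detection reagent served as the growth measure.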
The depositor's hits bear a star; ? = inconclusive; nt = not tested or not shown; [ ] = dose if it differs, or a comment. Most compounds without a hit are left out; they make up all but 11% or so of the library. The call rests on the fitted dose curve; in most records, active means well fitted curve in the direction sought with a large enough effect; inconclusive means small, poorly fitted or top-dose-only effect, or another doubt; inactive means no such curve, though single readings can be large; an effect the other way counts as inactive or inconclusive. Unless noted, on the % scale 0 is the no-effect control and ±100 the full control effect; potency means the concentration at half of the fitted maximal effect.

SMILES	AMA1-RON2 inh	Pf growth 96h	HCV inhibitor	Pf growth 48h
COc1cccc(-n2c(SCC(=O)Nc3sc4c(c3C(N)=O)CCC4)nc3ccccc3c2=O)c1	9%	-1%	?	4.1µM*
CCOC(=O)c1cc2sc(C)cc2n1CC(=O)Nc1cccc(C)c1C	-1%	10%	10%	?
O=C(Nc1cc(Cl)ccc1O)c1snnc1-c1ccccc1	-7%	12µM*	18µM*	?
CCOC(=O)CC(=O)CSc1nc2c(C)c(C)ccc2cc1C	44%	17%	-29%	nt
Cc1ccc(NC(=O)Cn2nnc3ccccc32)cc1	-7%	-24%	5%	96%
O=C(c1cccs1)N1C[C@H](n2cc(C3CC3)nn2)[C@@H](O)C[C@@H]1c1ccc(Cl)cc1	5%	nt	nt	nt
CC(=O)c1c(C)[nH]c(C(=O)Nc2cccc(S(=O)(=O)N(C)C)c2)c1C	-1%	38%	?	37%
CCCCCCSc1ccc([C@H]2N[C@@](CC(C)C)(C(=O)OC)[C@H]3C(=O)N(CC)C(=O)[C@@H]23)cc1	10%	?	?	?
COc1cc(C(=O)Nc2cccc(-n3cnnn3)c2)cc(Cl)c1OC	0%	?	?	9.3µM*
CCOC(=O)N1CCN(S(=O)(=O)N2CCCC(C(=O)NCc3ccccc3OCC)C2)CC1 (stereo unspecified)	-2%	nt	nt	nt
Cc1ccc(S(=O)(=O)N(c2nc(NC(C)C)nc(NC(C)C)n2)n2cnnc2)cc1	12%	-8%	-5%	-47%
Cc1c(C(=O)N(C)CCCCN2CCOCC2)oc2c(F)cccc12	1%	?	8%	-7%
CCC(=O)Nc1ccc(-c2cc(-c3ccccc3)nc(-c3ccc(NC(=O)CC)cc3)n2)cc1	9%	13µM*	?	?
COc1cccc(CC2(CO)CCCN(Cc3cc(F)ccc3-n3cccn3)C2)c1 (stereo unspecified)	-15%	36%	?	13µM*
CSC(=Nc1ccccc1)C(C#N)c1nc2ccccc2[nH]1 (stereo unspecified)	13%	?	-23%	?
COc1ccc(C2/C=C\CN(C(=O)c3ccc(C)cc3)[C@H](Cc3ccccc3)C(=O)N2Cc2ccc(F)cc2)cc1 (stereo partly specified)	-3%	4.1µM*	-12%[8.37 µM]	4.1µM*
CCCCc1nc(NCCNC(=O)c2ccccc2)c(C#N)c2c1CSC(C)(C)C2	-4%	2.3µM*	?	nt
CCOC(=O)c1sc(NC(=O)CSc2nnnn2-c2ccccc2)nc1C	13%	-22%	21%	4%
COc1ccc(NC2CCCN(C(=O)CCN3CCOCC3)C2)cc1 (stereo unspecified)	-1%	8%	9%	-9%
COc1cc(OC)c(NC2c3ccccc3C(=O)N2c2cc(C)ccn2)cc1Cl (stereo unspecified)	-13%	12µM*	3%	-12%
COc1ccc(C2=NN(CN3C(=O)C(=O)c4ccccc43)C(c3ccc(C)cc3)C2)cc1 (stereo unspecified)	-5%	?	-23%	nt
CCCCn1c(SCC(=O)N2CCC(C)CC2)nc2ccsc2c1=O	25%	-44%	-27%	12µM*
CC1CC(C)CN(C(=O)/C(=C\c2ccccc2)c2ccccc2)C1 (stereo unspecified)	-8%	93%	25%	1.9µM*
COc1ccc(/C=C(/NC(=O)c2ccc(OC)c(OC)c2)C(=O)NCCCn2ccnc2)cc1	-1%	14%	14%	-1%
CCC(=NCc1ccccc1)C1=C(O)C(C(=O)OC)C(C)(C)CC1=O (stereo unspecified)	-2%	12µM*	16%	7%
SMILES	AMA1-RON2 inh	Pf growth 96h	HCV inhibitor	Pf growth 48h
COC(=O)Nc1ccc2c(c1)N(C(=O)CCCl)c1ccccc1S2	-4%	-18%	?	7%[0.00184 µM]
CCN1C(=O)[C@@H]2[C@@H](c3ccc(-c4ccc(F)cc4)cc3)N3CCC[C@@]3(C(=O)OC)[C@@H]2C1=O	-22%	?	-9%	?
Cc1ccc2cc3cc(C(=O)NCc4ccc5c(c4)OCO5)oc3nc2c1	-6%	3.7µM*	-11%	0%
O=C(Cc1ccc(Br)cc1)OCC(=O)N1CCOCC1	2%	nt	0%	nt
CCN(CC)c1ccc(NC(=O)c2ccc(Br)o2)cc1	?	10µM*	-23%	-13%
Cc1nc(NCCc2ccccc2)c2oc3ccccc3c2n1	1%	nt	10µM*	1%
COc1cc(OC)c(C(=O)OC(C)C(=O)Nc2cccc(C(F)(F)F)c2)cc1OC (stereo unspecified)	-19%[2.32 µM]	9.3µM*	?	?
CN(C)CCCNS(=O)(=O)c1ccc(N2CCN(Cc3ccc4c(c3)OCO4)CC2)c([N+](=O)[O-])c1	-14%	9.3µM*	5.6µM*	12µM*
CC(C)(C)n1nnnc1C(c1cccnc1)N1CCOCC1 (stereo unspecified)	-17%	25%	8%	0%
C[C@H]1C=C(C(=O)O)O[C@@H](OCc2ccc(CO)cc2)C1	5%	nt	-1%[8.37 µM]	nt
CCOC(=O)N1CCC(NC(=O)c2cc3c(-c4ccc(OC)c(OC)c4)nn(C)c3s2)CC1	-9%	9.3µM*	?	?
COc1ccc(C2CC(O)(c3ccccc3)Oc3cc(OC)ccc32)cc1 (stereo unspecified)	-6%	?	4.5µM*	12µM*
COc1ccc(/C=N/NC(=O)c2cccnc2)cc1COc1ccc(NC(C)=O)cc1	33%	41%	-6%	12%
CCOC(=O)[C@@H]1[C@H]2COc3cc(OC)ccc3[C@@H]2N2C(=O)N(c3ccc(Cl)cc3)C(=O)[C@@]12C	-5%	?	6%[8.37 µM]	?
O=C(O)c1ccc(Nc2c3ccccc3nc3ccccc23)cc1	-3%	8%	-4%	2.1µM*
Cc1cc(C)n(Cc2ccc(NC(=O)c3ccc(COc4ccccc4Br)cc3)cc2)n1	-5%	?	4µM*	?
O=C(CN1CCN(c2ccccc2O)CC1)Nc1cc([N+](=O)[O-])ccc1Cl	9%	?	-11%	9.3µM*
CCOc1cc(/C=N/NC(=O)c2cccnc2)ccc1OCc1ccc(C(=O)OC)o1	4%	?	8%	34%[5.75 µM]
Cc1ccc(-n2cc(CN(C)CCc3cn[nH]c3)c(-c3cccc(C)c3)n2)cc1	-2%	3%	26%	?
O=C(NCc1cccc(Br)c1)c1cc(-c2ccccc2)nn1CC1CC(c2cccc([N+](=O)[O-])c2)=NO1 (stereo unspecified)	6%	nt	?	nt
CC1(C(=O)N/N=C/c2c(F)c(F)c(F)c(F)c2F)CC1(Cl)Cl (stereo unspecified)	-1%	nt	11µM*	nt
CCOC(=O)C1=C(C)n2c(s/c(=C/c3cccc([N+](=O)[O-])c3)c2=O)=NC1c1ccc(O)c(OC)c1 (stereo unspecified)	-6%	nt	8.9µM*	2.9µM*
Clc1ccc2c(N3CCCC3)ccnc2c1	-12%	nt	?	3.7µM*
CC(OC(=O)Cc1ccsc1)C(=O)Nc1ccc(Cl)cn1 (stereo unspecified)	0%	-18%	22µM*	-49%
CC(=O)Nc1cc(OC(C)=O)c2nonc2c1OC(C)=O	7%	5%	?	10µM*
COc1ccc(C)c(NC(=O)NCCc2cnc[nH]2)c1	-10%	?	29%	22%
CCC(=O)Nc1ccc(NC(=O)c2cccc(OC)c2)nc1	-13%	-8%	0%	392%
CN(C(=O)CN1C(=O)S/C(=C\c2ccccc2)C1=O)C1CCS(=O)(=O)C1 (stereo unspecified)	-4%	13µM*	11%	-7%

Source: PubChem
